Measured values published in the supplement of paper PMC9254222.
In all, about 1,100 compounds were measured (“Renilla luciferase signal (cell health) relative to plate median”: median about 0.97, highest 2% from about 1.6 on). The sample holds the highest values, similar compounds and a random draw of the others, so the mix is not that of the screen.

System: HEK293T (UBE3A T485A transfected, BAR Wnt reporter)
Assay: Renilla luciferase signal (cell health) relative to plate median (fold (linear ratio)); higher = higher Renilla signal
Conditions: 24 h
Procedure, shortened: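 HEK293T cells carrying a transfected BAR firefly luciferase Wnt reporter, TK-Renilla and an expression plasmid were exposed to chemicals at 0.01–100 uM for 24 h, with dosing four hours after transfection. Readout used Dual-Glo luciferase. The firefly/Renilla ratio defined Wnt activity and raw Renilla defined cell health, each median-centred per plate. Figures are means of four biological replicates.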

CCCCCCC(C)OC(=O)COc1nc(F)c(Cl)c(N)c1Cl (centres undefined) [Fluroxypyr-meptyl]
Renilla luciferase signal (concentration: 0.01 uM): 1.04
Renilla luciferase signal (concentration: 0.1 uM): 1.3
Renilla luciferase signal (concentration: 1 uM): 1.15
Renilla luciferase signal (concentration: 10 uM): 1.2
Renilla luciferase signal (concentration: 100 uM): 2.31

COC(=O)CSc1cc(/N=c2\sc(=O)n3n2CCCC3)c(F)cc1Cl [Fluthiacet-methyl]
Renilla luciferase signal (concentration: 0.01 uM): 1.03
Renilla luciferase signal (concentration: 0.1 uM): 0.995
Renilla luciferase signal (concentration: 1 uM): 1.1
Renilla luciferase signal (concentration: 10 uM): 1
Renilla luciferase signal (concentration: 100 uM): 1.21

CCCC(CCC)C(=O)O [Valproic acid]
Renilla luciferase signal (concentration: 0.01 uM): 0.788
Renilla luciferase signal (concentration: 0.1 uM): 0.847
Renilla luciferase signal (concentration: 1 uM): 0.87
Renilla luciferase signal (concentration: 10 uM): 0.883
Renilla luciferase signal (concentration: 100 uM): 1.56

Cc1ccc(N)cc1O [5-Amino-2-methylphenol]
Renilla luciferase signal (concentration: 0.1 uM): 1
Renilla luciferase signal (concentration: 1 uM): 1.22
Renilla luciferase signal (concentration: 10 uM): 1.28
Renilla luciferase signal (concentration: 100 uM): 1.78

CN(C)[C@@H]1C(O)=C(C(N)=O)C(=O)[C@@]2(O)C(O)=C3C(=O)c4c(O)cccc4[C@@](C)(O)[C@H]3C[C@@H]12 [Tetracycline]
Renilla luciferase signal (concentration: 0.1 uM): 0.672
Renilla luciferase signal (concentration: 1 uM): 0.805
Renilla luciferase signal (concentration: 10 uM): 0.694
Renilla luciferase signal (concentration: 100 uM): 1.7

OC12N=C(c3ccccc3)SC1Cc1cc(Cl)ccc12 (centres undefined)
Renilla luciferase signal (concentration: 0.1 uM): 1.14
Renilla luciferase signal (concentration: 1 uM): 1.13
Renilla luciferase signal (concentration: 10 uM): 1.03
Renilla luciferase signal (concentration: 100 uM): 0.714

O=C(O)c1ccccc1 [Benzoic acid]
Renilla luciferase signal (concentration: 0.1 uM): 1.21
Renilla luciferase signal (concentration: 1 uM): 1.13
Renilla luciferase signal (concentration: 10 uM): 1.35
Renilla luciferase signal (concentration: 100 uM): 1.77

CCCCOC(=O)[C@@H](C)Oc1ccc(Oc2ccc(C(F)(F)F)cn2)cc1 [Fluazifop-P-butyl]
Renilla luciferase signal (concentration: 0.01 uM): 1.25
Renilla luciferase signal (concentration: 0.1 uM): 1.18
Renilla luciferase signal (concentration: 1 uM): 1.05
Renilla luciferase signal (concentration: 10 uM): 1.22
Renilla luciferase signal (concentration: 100 uM): 0.693

Cc1ccc(C)c(O)c1C [2,3,6-Trimethylphenol]
Renilla luciferase signal (concentration: 0.1 uM): 0.934
Renilla luciferase signal (concentration: 1 uM): 0.808
Renilla luciferase signal (concentration: 10 uM): 0.965
Renilla luciferase signal (concentration: 100 uM): 1.14

CCOC(=O)c1ccc([C@H]2CC[C@H](NC[C@H](O)COc3ccc(O)c(NS(C)(=O)=O)c3)CC2)cc1.Cl
Renilla luciferase signal (concentration: 0.1 uM): 0.973
Renilla luciferase signal (concentration: 1 uM): 0.878
Renilla luciferase signal (concentration: 10 uM): 0.753
Renilla luciferase signal (concentration: 100 uM): 0.0262

CCCCCCCCOC(=O)c1cc(O)c(O)c(O)c1 [Octyl gallate]
Renilla luciferase signal (concentration: 0.1 uM): 0.909
Renilla luciferase signal (concentration: 1 uM): 0.947
Renilla luciferase signal (concentration: 10 uM): 0.814
Renilla luciferase signal (concentration: 100 uM): 0.0786

S=C([S-])NCCNC(=S)[S-].[Mn+2] [Maneb]
Renilla luciferase signal (concentration: 0.01 uM): 0.874
Renilla luciferase signal (concentration: 0.1 uM): 1.01
Renilla luciferase signal (concentration: 1 uM): 0.995
Renilla luciferase signal (concentration: 10 uM): 0.968
Renilla luciferase signal (concentration: 100 uM): 0.105

CC[C@H]1OC(=O)[C@H](C)[C@@H](O[C@H]2C[C@@](C)(OC)[C@@H](O)[C@H](C)O2)[C@H](C)[C@@H](O[C@@H]2O[C@H](C)C[C@H](N(C)C)[C@H]2O)[C@](C)(O)C[C@@H](C)C(=O)[C@H](C)[C@@H](O)[C@]1(C)O [Erythromycin]
Renilla luciferase signal (concentration: 0.1 uM): 0.894
Renilla luciferase signal (concentration: 1 uM): 1.14
Renilla luciferase signal (concentration: 10 uM): 2.38
Renilla luciferase signal (concentration: 100 uM): 5.97

COc1ccc2c(c1)c(CC(=O)O)c(C)n2C(=O)c1ccc(Cl)cc1 [Indomethacin]
Renilla luciferase signal (concentration: 0.1 uM): 1.09
Renilla luciferase signal (concentration: 1 uM): 1.15
Renilla luciferase signal (concentration: 10 uM): 1.17
Renilla luciferase signal (concentration: 100 uM): 0.248

CCc1c(C(=O)NN2CCCCC2)nn(-c2ccc(Cl)cc2Cl)c1-c1ccc(Br)cc1 [Surinabant]
Renilla luciferase signal (concentration: 0.1 uM): 1.06
Renilla luciferase signal (concentration: 1 uM): 1.07
Renilla luciferase signal (concentration: 10 uM): 0.127
Renilla luciferase signal (concentration: 100 uM): 0.363

CC(=O)OC1C(=O)C2(C)C(O)CC3OCC3(OC(C)=O)C2C(OC(=O)c2ccccc2)C2(O)CC(OC(=O)C(O)C(NC(=O)c3ccccc3)c3ccccc3)C(C)=C1C2(C)C (centres undefined) [Taxol]
Renilla luciferase signal (concentration: 0.01 uM): 0.147
Renilla luciferase signal (concentration: 0.1 uM): 0.104
Renilla luciferase signal (concentration: 1 uM): 0.111
Renilla luciferase signal (concentration: 10 uM): 0.131
Renilla luciferase signal (concentration: 100 uM): 0.0793

CN(C)c1ccc(C(=C2C=CC(=[N+](C)C)C=C2)c2ccc(N(C)C)cc2)cc1.[Cl-] [Gentian Violet]
Renilla luciferase signal (concentration: 0.1 uM): 0.155
Renilla luciferase signal (concentration: 1 uM): 0.0242
Renilla luciferase signal (concentration: 10 uM): 0.0245
Renilla luciferase signal (concentration: 100 uM): 0.0226
